Sampled rows, rich in hits. Any-hit rate of the full collection: about 14%.
CHX counter: affects cycloheximide protein synthesis inhibition readout, counter-screen; max response, %; hit rate 12% among 300,000; cell reporter, cycloheximide protein synthesis inhibition counterscreen; in the data active = max response mostly above about 13%, no sharp cut-off; inactive = mostly below about 14%; note: read at 38.3 µM for the half of the compounds with a filed dose; 0% is about no effect
Shiga toxin inh: inhibitors of Shiga toxin in Vero cells | AID 2315 | hit rate 9.2% among 290,000 | Vero cells, Shiga toxin protein synthesis inhibition reporter | inhibition, % at 38.7 µM; in the data active = inhibition mostly above about 28%, no sharp cut-off; inactive = mostly below about 43%; note: 0% is about no effect
Giardia FBPA inh-1: Giardia lamblia aldolase inhibition; A8B2U2; purified Giardia FBPA; Potency, µM (series often up to 59.6 µM), for inactives: at the highest dose activity, negative = inhibition, most hits filed as inhibitors; hit rate 0.71% among 290,000; AID 2451; note: potency is the fitted concentration of half-maximal effect; % is set by controls: 0 for no effect and ±100 for the full control effect; nearly all actives have a fitted effect of over 55% in size
Target sequence (A8B2U2 whole entry, looked up): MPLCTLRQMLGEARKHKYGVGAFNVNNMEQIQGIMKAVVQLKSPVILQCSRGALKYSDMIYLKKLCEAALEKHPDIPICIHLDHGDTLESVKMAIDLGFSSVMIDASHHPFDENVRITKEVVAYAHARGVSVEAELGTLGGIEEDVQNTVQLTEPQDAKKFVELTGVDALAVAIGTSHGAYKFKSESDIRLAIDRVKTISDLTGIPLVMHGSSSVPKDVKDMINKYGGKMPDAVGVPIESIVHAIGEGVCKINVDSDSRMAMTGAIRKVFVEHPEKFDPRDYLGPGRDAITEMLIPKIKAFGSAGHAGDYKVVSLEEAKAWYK
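40 nM FBPA preincubated 10 min at RT with compound (up to 57.5 uM final), then substrate plus GAPDH/TPI/NAD/arsenate coupling and diaphorase/resazurin added. Fluorescence read after 20 min at RT, 525/598 nm.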
NS1 function inh: blocks influenza NS1 protein function; Potency, µM (top dose mostly 46.1 µM), without a hit: top-dose activity, positive = more growth; hit rate 0.4% among 270,000; AID 2326; calls by dose curve; note: potency is the fitted concentration of half-maximal effect; actives are rising curves; nearly all actives have a fitted effect of over 50% in size
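Growth recovery, yeast-based: influenza A NS1 expressed in S. cerevisiae causes slow growth, and suppressors are detected by OD600. The parent strain without NS1 is used as positive control.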
LmPK inhibitor: LmPK (Leishmania mexicana) enzyme inhibition; purified LmPK, Kinase-Glo ATP luminescence, 1 h; Potency, µM (top dose mostly 57.5 µM), for the others: top-dose activity change, negative = inhibition, hits mostly inhibitors; hit rate 0.37% among 290,000; note: potency is the fitted concentration of half-maximal effect; % is set by controls: 0 for no effect and ±100 for the full control effect
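0.1 nM LmPK, 0.5 mM PEP, 0.1 mM ADP; 50 mM imidazole pH 7.2, 7 mM MgCl2, 50 mM KCl; 1 h RT. Kinase-Glo luminescence readout, normalized to no-enzyme (full inhibition) and uninhibited wells.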
Giardia growth: blocks growth of Giardia lamblia trophozoites; Potency, µM (highest dose often 57.5 µM), without a hit: top-dose activity change, negative = inhibition, actives largely listed as inhibitors; hit rate 5% among 1,500; shares compounds with Giardia FBPA inh-1; Giardia lamblia trophozoite growth inhibition;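 note: potency is the fitted concentration of half-maximal effect; trophozoites exposed to compound for 48 h at 37 °C; % is set by controls: 0 for no effect and ±100 for the full control effect; nearly all actives have a fitted effect of over 70% in size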
Mammalian tox: counter-screen for Giardia aldolase inhibitors: mammalian cell toxicity | mammalian cell viability counter-screen, qHTS | shares compounds with Giardia FBPA inh-1 | hit rate 4% among 1,500 | Potency, µM (series often up to 57.5 µM), for inactives: at the top dose viability change, negative = toxicity, most hits filed as inhibitors;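 note: Chinese hamster ovary cells used as mammalian cytotoxicity surrogate; viability measured as cellular ATP by luminescence; potency is the fitted concentration of half-maximal effect; compound exposure lasted 48 h before reading; % is set by controls: 0 for no effect and ±100 for the full control effect; nearly all actives have a fitted effect of over 60% in size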
Giardia FBPA inh-2: confirmation of Giardia fructose-bisphosphate aldolase inhibitors | shares compounds with Giardia FBPA inh-1 | purified Giardia aldolase enzyme activity, qHTS | Potency, µM (highest dose often 57.5 µM), without a hit: at the highest dose activity change, negative = inhibition, hits mostly inhibitors | hit rate 5% among 1,500 | AID 2787; note: potency is the fitted concentration of half-maximal effect; % is set by controls: 0 for no effect and ±100 for the full control effect; nearly all actives have a fitted effect of over 45% in size
Rabbit FBPA inh: selectivity test for Giardia aldolase inhibitors: rabbit aldolase. Potency, µM (doses to about 57.5 µM), for inactives: top-dose activity, negative = inhibition, hits mostly inhibitors. shares compounds with Giardia FBPA inh-1. Rabbit muscle FBPA enzyme inhibition, selectivity counter-screen. hit rate 4% among 1,500. AID 2794; note: potency is the fitted concentration of half-maximal effect; % is set by controls: 0 for no effect and ±100 for the full control effect; nearly all actives have a fitted effect of over 60% in size
Target sequence (P00883 whole entry, looked up): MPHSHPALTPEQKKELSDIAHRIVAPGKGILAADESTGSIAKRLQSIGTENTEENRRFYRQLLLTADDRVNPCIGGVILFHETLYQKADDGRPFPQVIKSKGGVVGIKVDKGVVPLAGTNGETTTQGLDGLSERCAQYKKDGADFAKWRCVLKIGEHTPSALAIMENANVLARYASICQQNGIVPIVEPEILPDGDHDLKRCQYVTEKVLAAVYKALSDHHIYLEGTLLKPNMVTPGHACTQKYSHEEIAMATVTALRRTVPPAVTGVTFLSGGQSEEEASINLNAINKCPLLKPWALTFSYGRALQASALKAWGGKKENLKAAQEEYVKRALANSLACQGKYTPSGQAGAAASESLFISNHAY
GAPDH counter: GAPDH inhibition flagged for Giardia aldolase hits; hit rate 6% among 1,500; AID 2795; Potency, µM (top dose mostly 57.5 µM), without a hit: at the highest dose activity change, negative = inhibition, actives largely listed as inhibitors; shares compounds with Giardia FBPA inh-1; GAPDH coupling enzyme counterscreen, biochemical, qHTS; note: potency is the fitted concentration of half-maximal effect; % is set by controls: 0 for no effect and ±100 for the full control effect; nearly all actives have a fitted effect of over 55% in size
* hit, by the source's call; ? = inconclusive; . = no result shown; [ ] = another dose, or the depositor's remark. Unless noted, calls come from the whole dose curve; as a rule, active = well fitted curve in the direction sought with a large enough effect; inconclusive = small, poorly fitted or top-dose-only effect, or another doubt; inactive = no such curve, though single readings can be large; an effect the other way counts as inactive or inconclusive.

SMILES	CHX counter	Shiga toxin inh	Giardia FBPA inh-1	NS1 function inh	LmPK inhibitor	Giardia growth	Mammalian tox	Giardia FBPA inh-2	Rabbit FBPA inh	GAPDH counter
CC1CCCN(S(=O)(=O)c2ccc(C(=O)Nc3nnc(-c4ccccc4Cl)o3)cc2)C1 (centres undefined)	-1	-5	?	-7%	0%	.	.	.	.	.
CCn1nc(C)cc1C(=O)N1CCCC(N(C)CCc2ccc(OC)c(OC)c2)C1 (centres undefined)	12	24	.	22%	-3%	.	.	.	.	.
COc1cc(C)c(C(=O)CSc2nnc(CNC(=O)c3ccco3)n2C)cc1C	-5	-9	-1%	?	-3%	.	.	.	.	.
CCOC(=O)C1CCCN(Cc2ccc(OCc3ccccc3)cc2)C1 (centres undefined)	44*	99*	28µM*	0%	-2%	1%[10.4 µM]	21%	12%	8%	-7%
COc1ccccc1OCC(=O)NNC(=O)c1cnccn1	2	-3	16µM*	6%	4%	?	3%	-1%	-1%	7%
Cc1cc(=O)c2c(O)c(O)ccc2o1	-2	-16	10µM*	-4%	-2%	63%	11%	?	?	?
COc1ccccc1CN1CC(C(=O)NC2(c3ccccc3)CC2)CCC1=O (centres undefined)	11	1	-6%	-4%	0%	.	.	.	.	.
O=C(O)COCC(=O)N1CCc2c([nH]c3ccccc23)C1C(F)(F)F (centres undefined)	-1	-3	16%	0%	-2%	.	.	.	.	.
COc1ccc(OC)c(/C=N/NC2=NS(=O)(=O)c3ccccc32)c1	1	-12	16µM*	6%	0%	-17%[10.4 µM]	-4%	1%	8%	10%
COc1cc(CNc2ncnc3c2[nH]c2ccc(C)cc23)cc(OC)c1	-1	-3	2%	2%	6%	.	.	.	.	.
CC1=C(C#N)C(=O)N(C2CCS(=O)(=O)C2)C(=O)/C1=C\c1ccc(C)o1 (centres undefined)	-1	-14	13µM*	7%	5%	47%	5%	?	?	?
COc1ccc(OCC(=O)NNC(=O)c2ccccn2)cc1	-4	-18	16µM*	-6%	1%	8%[10.4 µM]	8%	-1%	-5%	-4%
O=C(Cc1ccccc1)N1CCN(CCCc2ccccc2)CC1	-2	-7	25µM*	9%	-9%	50%	1%	-2%	8%	7%
COc1ccc(NC(=S)N(CCCOC(C)C)C2CCN(C(C)=O)CC2)cc1Cl	-2	-1	-2%	-9%	2%	.	.	.	.	.
COc1cccc(C2CC(=O)N3CN(c4ccccc4F)CSC3=C2C#N)c1 (centres undefined)	-6	-22	3.2µM*	4%	10%	-7%[10.4 µM]	19%	-20%	-26%	-6%
COc1cc(/C=C2\SC(N)=NC2=O)cc(Cl)c1O	-1	.	4%	0%	-4%	.	.	.	.	.
O=c1oc2ccccc2c(O)c1Cc1cc(Cl)c2cccnc2c1O	-2	-3	10µM*	9%	23%	?	6%	-6%	-18%	-13%
CCc1nnc(NC(=O)CN2CC(C)OC(C)C2)s1 (centres undefined)	-1	-4	3.5µM*	6%	-1%	14%[10.4 µM]	-6%	3%	7%	7%
CCOc1ccc(N2CSC3=C(C#N)C(c4ccco4)CC(=O)N3C2)cc1 (centres undefined)	1	-6	7.9µM*	19%	5%	44%	-3%	?	?	?
CSc1ccccc1OCc1cc(C(=O)N2CCc3c(Cl)cccc3C2)no1	4	-2	5%	4%	8%	.	.	.	.	.
c1ccc(C2=NNC(c3ccccn3)=NN2)nc1	33*	71*	7.9µM*	-31%	-22%	?	0%	-26%	-23%	?
O=C(CCn1nnnc1CN1CCOCC1)N1CCC(c2ccccc2F)C1 (centres undefined)	11	11	1%	2%	-1%	.	.	.	.	.
COc1ccc(NC(=O)N2CC[C@@]3(CCCN(C(=O)c4ccco4)C3)C2)cc1	.	.	0%	.	.	.	.	.	.	.
Cc1ccc(N2CCN(C(=S)c3ccc(-c4cccc([N+](=O)[O-])c4)o3)CC2)cc1	0	-19	16µM*	-3%	-2%	-17%[10.4 µM]	-14%	-1%	-5%	6%
COc1cc(Cl)ccc1NC(=S)N(CCN1CCOCC1)C1CCN(C(C)=O)CC1	-2	-8	18µM*	.	3%	-7%[10.4 µM]	4%	6%	1%	5%
SMILES	CHX counter	Shiga toxin inh	Giardia FBPA inh-1	NS1 function inh	LmPK inhibitor	Giardia growth	Mammalian tox	Giardia FBPA inh-2	Rabbit FBPA inh	GAPDH counter
CC1=NN(c2ccccc2)C(=O)[C@@H]1N=Nc1ccc([As](=O)(O)O)c(O)c1	.	.	.	5%	.	.	.	.	.	.
CC(=O)Nc1ccc(NC(=O)C/C(C)=N/NC(N)=S)cc1	-2	23	16µM*	.	3%	-14%	9%	-2%	7%	4%
Cc1nc(C(=O)NNC(=O)c2ccc(Cl)cc2)cs1	15	17	18µM*	1%	-6%	?	-26%	1%	6%	8%
CC[C@H](C)[C@H](NC(=O)[C@H](Cc1ccc(O)cc1)NC(=O)[C@@H]1CCCN1C(=O)[C@H](CCCCN)NC(=O)[C@@H](N)CCCCN)C(=O)N[C@@H](CC(C)C)C(=O)O	-4	24	3%	.	.	.	.	.	.	.
Clc1ccccc1CN1CCN(CCCc2ccccc2)CC1	-3	25	20µM*	.	2%	-47%	-2%	-1%	7%	9%
CCN(Cc1nc(-c2ccc(OC)cc2)no1)C(=O)c1ccoc1C	-2	10	-17%	-2%	-1%	.	.	.	.	.
Cc1cc(C)nc(N/N=C/C2=C(O)CC(c3ccc(F)cc3)CC2=O)n1 (centres undefined)	6	-6	-21%	0%	5%	4%[38.3 µM]	?	9%	7%	1%
COC(=O)C(NC(=O)CCc1nnc2ccc(N3CCCCC3)nn12)C(C)C (centres undefined)	-2	-5	19%	-9%	-4%	.	.	.	.	.
CCOC(=O)CN1C(=O)c2ccccc2Sc2ncccc21	18	38	6%	-2%	5%	.	.	.	.	.
Cn1c(N)c(C(=O)COC(=O)CSc2ccc3ccccc3c2)c(=O)n(C)c1=O	-5	31	-7%	-18%	2%	.	.	.	.	.
O=C(NCc1ccccc1)C1CCCN(S(=O)(=O)c2ccc(Br)cc2)C1 (centres undefined)	-1	8	.	2%	-4%	.	.	.	.	.
COC(=O)c1cnc(NNS(=O)(=O)c2ccc(Cl)cc2)nc1C(F)(F)F	-2	5	16µM*	-3%	2%	-3%	-7%	-6%	2%	4%
Fc1ccc(CN2CCN(C(c3ccccc3)c3ccccc3)CC2)cc1	-3	-9	25µM*	-23%	-6%	?	19%	-1%	12%	-5%
Cc1ccc(NC(=O)CN(C)C2CCCCC2)cc1Cl	5	-1	20µM*	-18%	-6%	18%	2%	8%	2%	1%

High-throughput results (PubChem BioAssay)
